# Experimental data published in PubChem BioAssay.
# What was measured:
# [1] = molecular target: Tumor necrosis factor receptor superfamily member 10B (Homo sapiens) (UniProt O14763); experiment: caspase-8 TRAIL sensitization, hit retest, confirmation, cell-based, NB7+caspase-8, with/without TRAIL, luminescence panel (AID 651596); conditions: NB7 neuroblastoma + caspase-8, TRAIL sensitization, luminescence viability, with TRAIL, mean of runs, at 10 µM, stronger effect = higher value
# [2] = as above; conditions: NB7 neuroblastoma + caspase-8, without TRAIL, luminescence viability, without TRAIL, mean of runs, at 10 µM
# Chain of Tumor necrosis factor receptor superfamily member 10B (Homo sapiens) (O14763 whole entry, looked up): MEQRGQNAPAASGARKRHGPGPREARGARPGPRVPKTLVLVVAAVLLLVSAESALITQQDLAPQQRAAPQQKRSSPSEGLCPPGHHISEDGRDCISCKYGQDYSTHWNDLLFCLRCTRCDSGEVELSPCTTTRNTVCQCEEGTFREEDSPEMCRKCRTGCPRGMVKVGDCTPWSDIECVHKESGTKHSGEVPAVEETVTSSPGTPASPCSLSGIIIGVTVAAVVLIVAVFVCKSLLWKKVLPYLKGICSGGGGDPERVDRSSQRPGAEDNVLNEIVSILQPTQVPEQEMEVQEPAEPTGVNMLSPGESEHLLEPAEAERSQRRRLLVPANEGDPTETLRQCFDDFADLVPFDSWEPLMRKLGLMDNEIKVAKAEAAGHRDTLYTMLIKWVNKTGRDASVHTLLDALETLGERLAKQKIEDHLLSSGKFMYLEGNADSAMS
compound,measurement,setting,value
O=C(Nc1nc2ccccc2[nH]1)c1ccccc1O,activity,[1],63.1%
same,activity,[2],65.9%
C/C(=N\NC(=O)c1ccc(F)cc1)c1ccccn1,activity,[1],44.9%
same,activity,[2],61.7%
Cc1cc(C(=O)COC(=O)c2n[nH]c3ccccc23)c(C)n1CC1CCCO1 (stereo not given),activity,[1],77.5%
same,activity,[2],75.2%
Cc1ccc(OCCSCc2nnc(NC(=O)Nc3cccc(Cl)c3)s2)cc1,activity,[1],36.6%
same,activity,[2],43.7%
CCc1ccc(-c2cc3c(=O)n(CC(=O)NCCCN4CCC(Cc5ccccc5)CC4)nc(C)n3n2)cc1,activity,[1],55.9%
same,activity,[2],71.5%
O=C(Nc1ccc(NC(=O)C2CC2)cc1)c1ccco1,activity,[1],44%
same,activity,[2],39.1%
COc1ccc2cc3cc(C(=O)NC4CC4)sc3nc2c1,activity,[1],80%
same,activity,[2],81.4%
COc1cc(C2Nc3ccccc3C(=O)N2c2ccc3c(c2)OCCO3)ccc1OCC(C)C (stereo not given),activity,[1],64.9%
same,activity,[2],63.5%
Cc1ccc(C(=O)Nc2ncc(Cc3ccccc3)s2)o1,activity,[1],72.1%
same,activity,[2],75%
COC(=O)CSc1nc2cc(OC)ccc2cc1C#N,activity,[1],75.6%
same,activity,[2],70%
